In all, about 200,000 compounds went through this assay and about 4,500 (2.2%) were called active. Roughly 12% stayed inconclusive and do not appear here. Calls come from the whole dose curve; as a rule, active = well fitted inhibition curve with a large enough effect; inconclusive = small, poorly fitted or top-dose-only effect, or effect the other way; inactive = flat fitted curve, though single readings scatter. The entries come from a sample that favours actives as a whole.
Potency is the fitted concentration of half-maximal effect.

Chain of Cruzipain (Trypanosoma cruzi) (P25779 123-467 limits assumed): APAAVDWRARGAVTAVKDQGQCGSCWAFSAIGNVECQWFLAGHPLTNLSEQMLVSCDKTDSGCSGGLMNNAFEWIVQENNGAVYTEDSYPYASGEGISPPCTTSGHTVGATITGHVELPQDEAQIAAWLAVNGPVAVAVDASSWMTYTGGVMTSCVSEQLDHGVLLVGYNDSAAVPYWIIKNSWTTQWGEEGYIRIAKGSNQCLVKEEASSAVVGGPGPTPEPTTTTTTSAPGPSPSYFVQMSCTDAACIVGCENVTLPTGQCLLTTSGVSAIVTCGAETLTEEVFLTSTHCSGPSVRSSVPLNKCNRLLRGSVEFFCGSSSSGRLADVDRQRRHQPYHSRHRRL

This assay addresses Cruzipain (Trypanosoma cruzi) (UniProt P25779). Put plainly: qHTS Assay for Promiscuous and Specific Inhibitors of Cruzain (without detergent).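 For max response, negative = inhibition: plate controls were enzyme without inhibitor for no effect and buffer without enzyme for full effect.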 Note: nearly all actives have a fitted effect of over 40% in size. The settings on record: purified cruzain, Z-FR-AMC fluorescence, no detergent. The essentials:
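Purified cruzain at 1.5 nM, pre-incubated 15 min with compound at room temperature in 100 mM sodium acetate pH 5.5, 5 mM DTT, 0.00005% Triton X-100. Reaction started with 2 uM Z-FR-AMC; AMC fluorescence increase over 60 s gives rate.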
Background: In qHTS, concentration-response curves come from the screen itself.
As for `C=CCNC(=O)/C(=C\c1cccc([N+](=O)[O-])c1)NC(=O)c1ccccc1`, the max response, negative = inhibition was 10.7% (inactive).

Regarding `Cn1c(=O)n(C)c2cc(NS(=O)(=O)c3ccc(F)cc3)ccc21`, the max response, negative = inhibition is -10.1% (inactive).

As to `NS(=O)(=O)c1ccc(CCNC(=O)CCCCCn2c(=O)[nH]c3ccccc3c2=O)cc1`, the max response, negative = inhibition is -15.6% (inactive).

Consider `CCOc1ccc(-c2cc3c(=O)n(CC(=O)NCc4ccc(OC)cc4)ccn3n2)cc1`, for which the max response, negative = inhibition is 4.06% (inactive).

Take `O=C1CN(c2nc(-c3ccccc3)c3cc(Br)ccc3n2)c2ccccc2N1`: the Potency was 12.6 µM (active).

Turning to `COc1ccc(OC(C)C(=O)NCCc2nc3ccccc3[nH]2)cc1` (stereo unspecified), the max response, negative = inhibition was -6.55% (inactive).

Take `CCOc1ccc(NC(=O)C(=O)NCCc2csc3nc(-c4ccccc4F)nn23)cc1`: the max response, negative = inhibition was -1.02% (inactive).

Take `COc1ccccc1NC(=O)CSC1=Nc2ccccc2C2=NC(CC(=O)NCc3cccs3)C(=O)N12` (stereo unspecified): the max response, negative = inhibition is -5.88% (inactive).

`COc1ccccc1CNC(=O)C(Cc1ccccc1)NS(=O)(=O)c1ccc2c(c1)oc(=O)n2C` (stereo unspecified): the max response, negative = inhibition was -15.4% (inactive).

Turning to `Cc1cnc(NC(=O)CSc2nnc(-c3ccc(Cl)cc3Cl)n2N)s1`, the max response, negative = inhibition was -2.62% (inactive).

For the molecule `Cc1c(C)n(Cc2ccc(Cl)cc2)c2ccc(C(=O)N3CCN(c4ccccc4F)CC3)cc12`, the Potency is 12.6 µM (active).

For `CCCc1cc(=O)[nH]c(SCC(=O)c2cc(C)n(CCC)c2C)n1`, the max response, negative = inhibition was -4.28% (inactive).

Consider `Cc1cc(C)c2oc(-c3cccc(NC(=O)c4cccc(F)c4)c3C)nc2c1`, for which the max response, negative = inhibition was -10.4% (inactive).

Turning to `COc1cccc(C(=O)c2cc3ccc(O)cc3oc2=O)c1`, the max response, negative = inhibition is -3.19% (inactive).

Take `COc1cccc(CNc2nccn(-c3ccc(OC)c(OC)c3)c2=O)c1`: the max response, negative = inhibition is 4.88% (inactive).

As to `COCC(C)n1c(SCc2ccc(C(=O)OC)o2)nc2ccccc2c1=O` (stereo unspecified), the max response, negative = inhibition was 12.5% (inactive).

With `Cc1noc(C)c1COC(=O)c1cc2ccccc2cc1O`, the max response, negative = inhibition is -7.72% (inactive).

Regarding `Cc1ccc(Cc2cnc(NC(=O)/C(C#N)=C/c3ccc(-c4cccc([N+](=O)[O-])c4)o3)s2)cc1`, the Potency is 3.16 µM (active).

Turning to `CCOC(=O)c1cn(CC(=O)Nc2ccc(C(C)C)cc2)nn1`, the max response, negative = inhibition was 3.14% (inactive).

For `Cc1ccc(C2C=C(c3ccc(Cl)cc3)Nc3nc(NC(=O)CCC(=O)O)nn32)cc1` (stereo unspecified), the max response, negative = inhibition is -6.04% (inactive).

Turning to `COC(=O)CSc1nc(C2CC2)nc2ccccc12`, the max response, negative = inhibition was -5.14% (inactive).

As to `Fc1ccc2nc(N3CCCCC3)sc2c1`, the max response, negative = inhibition was 2.08% (inactive).

On to `Cc1cc(-c2csc(N)n2)c(C)n1-c1ccccc1`, for which the Potency was 25.1 µM (active).

Take `CN(Cc1ccccc1)C(=O)c1cn(C)c2ccc(S(=O)(=O)N3CCCCC3)cc2c1=O`: the max response, negative = inhibition is -10.3% (inactive).

In the case of `CCC(=O)N1CCc2cc(S(=O)(=O)NCCC(=O)Nc3cccc(C)c3C)ccc21`, the max response, negative = inhibition is -1.54% (inactive).

As to `O=C(CSc1nccn1C1CCCC1)Nc1cc(C(F)(F)F)ccc1Cl`, the max response, negative = inhibition is 9.92% (inactive).

Consider `CCC(=O)N1CCc2cc(Br)cc(S(=O)(=O)NCc3ccc(Cl)cc3)c21`, for which the max response, negative = inhibition was 5.32% (inactive).

Turning to `COc1ccc(Oc2coc3cc(OC(=O)c4cncc(Br)c4)ccc3c2=O)cc1`, the max response, negative = inhibition is -23.9% (inactive).

As for `COc1ccc(F)cc1S(=O)(=O)Nc1ccc2c(c1)OCO2`, the max response, negative = inhibition is 9.18% (inactive).

With `COc1ccc(NC(=O)CCCc2nnc3n(CCC(C)C)c(=O)c4sccc4n23)c(OC)c1`, the max response, negative = inhibition was -6.21% (inactive).

As for `O=C(CSc1nc2ccccc2o1)N1CCN(c2ccccc2)CC1`, the max response, negative = inhibition is -4.7% (inactive).

Take `Cn1c(=O)n(C)c2cc(C(=O)Nc3ccc4c(c3)OCO4)ccc21`: the max response, negative = inhibition was -14% (inactive).

As for `COc1ccc(CN2C(=O)CC(Cc3ccc(C)cc3)C2=O)cc1OC` (stereo unspecified), the max response, negative = inhibition was -8.47% (inactive).

`CCCCN(C)CCC(=O)Nc1ccc(Cl)cc1`: the max response, negative = inhibition is -0.803% (inactive).

Turning to `Cc1ccc(CCNC(=O)Cn2c(-c3cccs3)cc3cc(F)ccc32)cc1`, the Potency was 15.8 µM (active).

For the molecule `Cc1ccc(-c2csc(NC(=O)Cc3cccs3)n2)cc1C`, the max response, negative = inhibition is -12.6% (inactive).

As for `Cc1ccc(CN2COc3cc(C)c4c(oc(=O)c5ccccc54)c3C2)cc1`, the max response, negative = inhibition was -21.8% (inactive).

Consider `COCCOC(=O)C1=C(C)N=c2s/c(=C\c3cccs3)c(=O)n2C1c1cccs1` (stereo unspecified), for which the max response, negative = inhibition is 14.7% (inactive).

Consider `COc1c(C)cccc1C(=O)Nc1cc(Cl)ccc1N1CCOCC1`, for which the max response, negative = inhibition was -1.36% (inactive).

Regarding `CCN(CC)C(=O)CSc1nc2ccccc2o1`, the Potency was 3.16 µM (active).

On to `O=C(Nc1ccc2nc(SCC(=O)N3CCCc4ccccc43)sc2c1)c1ccc(Cl)cc1`, for which the Potency is 10 µM (active).

Regarding `Cc1ccc2nc(CNC(=O)c3ccccc3)[nH]c2c1`, the max response, negative = inhibition was 6.98% (inactive).

As to `Cc1csc2nc(COC(=O)c3ccccc3NC(=O)c3ccccc3Cl)cc(=O)n12`, the max response, negative = inhibition is -1.98% (inactive).

For `O=C(Nc1ccc(N2C(=O)c3cccc4cccc(c34)C2=O)cc1)c1ccc(N2CCCCC2)c([N+](=O)[O-])c1`, the Potency is 7.94 µM (active).

With `N#CCSc1nc2c(c(=O)n1Cc1ccccc1)C1(CCCC1)Cc1ccccc1-2`, the Potency was 12.6 µM (active).

Consider `COc1ccc(NC(=O)Cn2c(=O)n(Cc3ccco3)c(=O)c3ccccc32)cc1`, for which the max response, negative = inhibition is -4.83% (inactive).

For `COc1ccc(OCCCC(=O)NCCc2ccccc2)cc1`, the max response, negative = inhibition was -1.93% (inactive).

Regarding `COc1ccc(N(C)C(=O)CCS(=O)(=O)c2cccc3nsnc23)cc1`, the max response, negative = inhibition was -4.91% (inactive).

Turning to `COc1ccc(OC)c2sc(N3CCN(C(=O)C4COc5ccccc5O4)CC3)nc12` (stereo unspecified), the max response, negative = inhibition is -0.959% (inactive).

With `COc1ccccc1CNC(=O)CCn1c(=O)c2ccccc2n(CC(=O)Nc2ccc(Br)cc2F)c1=O`, the max response, negative = inhibition is -7.67% (inactive).

Consider `c1ccc2sc(SCCSc3nc4ccccc4s3)nc2c1`, for which the max response, negative = inhibition is -3.12% (inactive).

As for `Cc1cccc(C)c1NC(=O)CSc1ccc([N+](=O)[O-])cn1`, the max response, negative = inhibition is -1.59% (inactive).

For the molecule `CCOC(=O)c1c(NC(=O)C2CCN(S(=O)(=O)c3ccc(Cl)cc3)CC2)sc2c1CCCC2`, the Potency was 15.8 µM (active).

In the case of `O=C(NCc1ccc(Cl)cc1)c1ccc2c(c1)nnn2C1CCCC1`, the max response, negative = inhibition is -10.2% (inactive).

Turning to `CCc1cccc(C)c1NS(=O)(=O)c1c(C)nc2sccn2c1=O`, the max response, negative = inhibition was 1.11% (inactive).

Take `O=C(CSCc1cnn(-c2ccccc2)c1-n1cccc1)NCc1ccc(Cl)cc1`: the max response, negative = inhibition is 5.64% (inactive).

For the origin of these results see PubChem BioAssay AID1476 (National Center for Advancing Translational Sciences (NCATS), 2009).
